# Assay results published in PubChem BioAssay.
# The source made the active and inactive calls.
# Assay: yeast growth modulation, basal conditions, primary screen, YJM789 clinical isolate, OD600, 24 h (AID 1089);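 further: growth of clinical yeast isolate S. cerevisiae YJM 789 seeded 1000 cells per well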
# Conditions: S. cerevisiae YJM789 growth, higher = more signal, called active from +8 up or from −8 down
# Further: test concentration not given here.
row,SMILES,z-score
1,COc1ccc(CN(C2=CC[C@@]3(C(N)=O)C(=O)C(Cl)=C(Cl)C(=O)[C@@]3(C#N)C2)S(=O)(=O)c2ccc(Br)cc2)cc1,-1.62 (inactive)
2,COC(=O)c1cn(C[C@@H](Cc2ccccc2)NC(=O)N[C@H](CO)CCc2oc(C(C)=O)c(C(=O)OC)c2C(=O)OC)nn1,0.0017 (inactive)
3,CCOC(=O)C[C@H]1[C@H](OC(=O)c2cc3ccccc3oc2=O)[C@@H](NC(=O)c2ccc(-c3ccccc3)cc2)c2cc(OCCCO)ccc2N1C(=O)c1ccccc1,0.11 (inactive)
4,COC(=O)[C@@]1(Cc2ccc(OC)cc2)[C@H]2c3cc(C(=O)N(C)C)n(C[C@H](O)CO)c3C[C@H]2CN1C(=O)c1ccccc1,0.398 (inactive)
5,CC(C)[Si](C#C[Si](C(C)C)(C(C)C)C(C)C)(O[C@H](C)c1cn([C@H](CO)Cc2ccccc2)nn1)C(C)C,-0.653 (inactive)
6,CCOC(=O)C1=CC[C@@H](c2ccccc2C(F)(F)F)N(S(=O)(=O)c2ccc(C)cc2)[C@H]1c1ccc(C#N)cc1,-0.242 (inactive)
7,C[N+](C)(C)CCCC[C@@H]1NC(=O)[C@H]2C[C@@H](C(=O)NCCCCCCN)[C@@H](c3ccc(O)cc3)N2C1=O,0.731 (inactive)
8,CC(C)N1CC=CC23O[C@@H]4C=CCOC(=O)[C@@H]4[C@H]2C(=O)N(CCCO)[C@@H]3C1=O (stereo partly drawn),-1.46 (inactive)

# Assay: fission yeast growth modulation, primary screen, strain 972, OD600, 24 h, no modulator (AID 1090);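 further: basal condition with compound alone and no growth modifier present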
# Conditions: S. pombe 972 growth, higher = more signal, called active from +8 up or from −8 down
row,SMILES,z-score
1,COC(=O)C(CC#Cc1ccc2c(c1)[C@]1(C(=O)N2)[C@H](C(=O)N2CCN(c3ncccn3)CC2)[C@H]2C(=O)O[C@H](c3ccccc3)[C@H](c3ccccc3)N2[C@@H]1c1ccc(OCCO)cc1)C(=O)OC,2.13 (inactive)
2,COCCOC(=O)N1C(=O)[C@@]2(c3cc(C#CC4=CCCCC4)ccc31)[C@H](c1ccccc1OCCO)N1[C@H](c3ccccc3)[C@H](c3ccccc3)OC(=O)[C@H]1[C@@H]2C(=O)N1CCCCCCC1,1.59 (inactive)
3,CCOC(=O)C[C@H]1[C@H](OC(=O)c2ccc(C(=O)c3ccccc3)cc2)[C@@H](NC(=O)Cc2ccc(OC)cc2)c2cc(OCCCO)ccc2N1C(=O)c1ccccc1,0.169 (inactive)
4,C=CC[C@@]1(C(=O)N2CCOCC2)N=C(c2ccc(OCCCO)cc2)O[C@@H]1c1ccccc1CN=[N+]=[N-],0.472 (inactive)
5,NC(=O)NCC#Cc1ccc2c(c1)[C@]1(C(=O)N2)[C@H](C(=O)NC[C@H](O)c2ccccc2)[C@H]2C(=O)O[C@H](c3ccccc3)[C@H](c3ccccc3)N2[C@@H]1c1ccc(OCCO)cc1,0.682 (inactive)
6,C=C(COC)/C(=C/C[C@H](OC(=O)c1ccncc1)c1ccccc1OCCO)c1cnc2ccccc2c1,-0.997 (inactive)
7,[N-]=[N+]=Nc1ccccc1C[C@]1(C(N)=O)N=C(c2ccc(OCCCO)cc2)O[C@H]1c1ccccc1N=[N+]=[N-],-1.28 (inactive)
8,CN1C(=O)C2C=CC(C(O)c3ccccn3)N(N(c3ccccc3)c3ccccc3)C2C1=O (stereo not drawn),0.863 (inactive)
9,NCCCCCCNC(=O)[C@@H]1C[C@@H]2C(=O)N[C@@H](CCCCN)C(=O)N2[C@@H]1c1cccc(OCCO)c1,0.962 (inactive)
10,O=C1N(Cc2ccccc2)c2ccccc2[C@@H]2OC(c3ccc(OCCCO)cc3)=N[C@]12Cc1ccccc1,-1.14 (inactive)
11,CCCCCCCCCCC(O)C1C=CC2C(=O)N(C)C(=O)C2N1NC(=O)OC(C)(C)C (stereo not drawn),-16.5 (active)
12,OCCCC1=CC(c2ccc(CN3CCCC3)cc2)N(Cc2sc3ccccc3c2Cl)CC1 (stereo not drawn),-14.3 (active)
13,[N-]=[N+]=Nc1ccccc1[C@@H]1OC(c2ccc(OCCCO)cc2)=N[C@]1(Cc1ccccc1)C(=O)NCC(O)CO (stereo partly drawn),-1.4 (inactive)
14,C=CCC(OC(C)=O)[C@@H]1[C@@H](N(Cc2cc3ccccc3o2)C(=O)c2ccc(-c3ccccc3)cc2)c2cc(OCCCO)ccc2N1C(=O)c1ccc2ccccc2c1 (stereo partly drawn),0.314 (inactive)
15,Cc1cc(C)c(C(O)C2C=CC3C(=O)N(c4ccccc4)C(=O)C3N2Nc2ccc(C(C)C)cc2)c(C)c1 (stereo not drawn),0.863 (inactive)
16,COc1cc(OC)c(C(O)C2C=CC3C(=O)N(c4ccccc4)C(=O)C3N2Nc2ccccc2)cc1Br (stereo not drawn),1.09 (inactive)
17,CO[C@H]1O[C@H](CO)[C@@H](OC(=O)Nc2ccccc2-c2ccccc2)[C@H](OC(=O)Nc2ccc3c(c2)OCO3)[C@H]1OC(=O)Nc1ccc2c(c1)OCO2,1.35 (inactive)
18,CC1CC/C=C\[C@H]2OC34C=CCN(c5ccc(Cl)cc5)C(=O)[C@H]3N(CCCCCO)C(=O)[C@]4(C)C2C(=O)O1 (stereo partly drawn),0.177 (inactive)

row,SMILES,z-score
1,CC(C)N1C(=O)c2ccccc2[C@@H](C(=O)NC2CC2)[C@@H]1c1ccc(CO)cc1,-0.826 (inactive)
2,COCCCNC(=O)[C@@]1(Cc2ccccc2CN=[N+]=[N-])N=C(c2ccc(OCCCO)cc2)O[C@H]1c1ccccc1,1.04 (inactive)
3,COc1ccc([Si](C)(C)[C@@H]2[C@@H](CCO)O[C@]3(C(=O)N(Cc4ccc(N5CCCCC5=O)cc4)c4ccccc43)[C@H]2C)cc1,0.0767 (inactive)
4,C=C(/C(=C/C[C@@H](OC(C)=O)c1cccc(OCCO)c1)c1cc(C(=O)OC)ccc1OC)C(C)C,0.114 (inactive)
5,C=C(COC)C(=O)CC[C@@H](OC(=O)c1cccnc1)c1ccc(OCCO)cc1,-20.4 (active)
6,CN(C)c1ccc(C(O)C2C=CC3C(=O)N(c4ccccc4)C(=O)C3N2Nc2ccc([N+](=O)[O-])cc2)cc1 (stereo not drawn),-1.3 (inactive)
7,C=C[C@@H](COC(C)=O)N(C(=O)OC(C)(C)C)S(=O)(=O)c1ccc(Br)cc1,-1.54 (inactive)
8,CCCC[C@@H](O)C1=C(COc2ccccc2)C[C@H]2C(=O)N(C)C(=O)[C@H]2[C@H]1CO,-1.79 (inactive)
9,COC(=O)c1ccc([C@H](NC(=O)c2ccco2)[C@]2(C)C[C@H]2C2CCCCC2)cc1,0.17 (inactive)
10,COc1ccc(CN(C2=CC[C@@]3(C(N)=O)C(=O)C(Cl)=C(Cl)C(=O)[C@@]3(C#N)C2)S(=O)(=O)c2ccc(Br)cc2)cc1,-2.63 (inactive)
11,COC(=O)c1cn(C[C@@H](Cc2ccccc2)NC(=O)N[C@H](CO)CCc2oc(C(C)=O)c(C(=O)OC)c2C(=O)OC)nn1,-0.814 (inactive)
12,CCOC(=O)C[C@H]1[C@H](OC(=O)c2cc3ccccc3oc2=O)[C@@H](NC(=O)c2ccc(-c3ccccc3)cc2)c2cc(OCCCO)ccc2N1C(=O)c1ccccc1,-1.64 (inactive)
13,COC(=O)[C@@]1(Cc2ccc(OC)cc2)[C@H]2c3cc(C(=O)N(C)C)n(C[C@H](O)CO)c3C[C@H]2CN1C(=O)c1ccccc1,0.251 (inactive)
14,CC(C)[Si](C#C[Si](C(C)C)(C(C)C)C(C)C)(O[C@H](C)c1cn([C@H](CO)Cc2ccccc2)nn1)C(C)C,-0.644 (inactive)
15,CCOC(=O)C1=CC[C@@H](c2ccccc2C(F)(F)F)N(S(=O)(=O)c2ccc(C)cc2)[C@H]1c1ccc(C#N)cc1,1.2 (inactive)
16,C[N+](C)(C)CCCC[C@@H]1NC(=O)[C@H]2C[C@@H](C(=O)NCCCCCCN)[C@@H](c3ccc(O)cc3)N2C1=O,-1.51 (inactive)
17,CC(C)N1CC=CC23O[C@@H]4C=CCOC(=O)[C@@H]4[C@H]2C(=O)N(CCCO)[C@@H]3C1=O (stereo partly drawn),-2.28 (inactive)
